# Experiments:
# Settings in all cases: concentration: 1 μM,replicates: in singlicate; n = 1
# [1] = system: CAMK1
# [2] = system: CAMK2A
# [3] = system: CAMK2B
# [4] = system: CAMK2D
# [5] = system: CAMK2G
# [6] = system: CAMK4
# [7] = system: CAMKK1
# [8] = system: CAMKK2
# [9] = system: CASK
# [10] = system: T1, CDC2L1
# T1 construct: gene CDK11B
# [11] = system: CDC2L2
# [12] = system: T2, CDC2L5
# T2 construct: gene CDK13
# [13] = system: T3, CDK11
# T3 construct: gene CDK19
# [14] = system: CDK2
# [15] = system: CDK3
# [16] = system: CDK4-cyclinD1
# [17] = system: CDK4-cyclinD3
# [18] = system: CDK4
# [19] = system: CDK5
# [20] = system: CDK7
# 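Further: KINOMEscan kinase panel screen.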
Structure (SMILES),%Inh [1] [%],%Inh [2] [%],%Inh [3] [%],%Inh [4] [%],%Inh [5] [%],%Inh [6] [%],%Inh [7] [%],%Inh [8] [%],%Inh [9] [%],%Inh [10] [%],%Inh [11] [%],%Inh [12] [%],%Inh [13] [%],%Inh [14] [%],%Inh [15] [%],%Inh [16] [%],%Inh [17] [%],%Inh [18] [%],%Inh [19] [%],%Inh [20] [%]
C[C@@H]1CNc2c(sc3ccc4nc(-c5ccc(O)cc5)ccc4c23)C(=O)N1,16,35,36,32,23,30,40,58,0,0,6,0,37,0,12,30,0,4,25,82
Nc1nccc(-c2ccc3c(N)n[nH]c3c2)n1 [GSK1034945],11,0,5,0,0,0,1,8,6,0,4,0,37,0,13,0,0,1,0,0
C[C@@H]1CCN(C(=O)N2CCCC2)C[C@@H]1N(C)c1ncnc2[nH]ccc12,5,2,0,12,14,19,15,8,0,3,0,6,2,0,15,21,8,11,18,34
CC(=O)c1c(-c2ccncc2)[nH]c(-c2ccncc2)c1C [GW493036],26,0,0,0,0,0,0,0,25,0,4,0,13,31,53,0,38,0,0,96.2
CCN1CCN(CCCC(=O)Nc2n[nH]c3nc(-c4ccc(O)cc4)c(Br)cc23)CC1 [SB-731579],0,0,0,0,0,10,0,0,0,0,4,0,0,1,30,99.5,95.1,22,0,94.7
Cl.Cl.NC[C@H](CC1CCCCC1)NC(=O)c1ccc(-c2ccnc3[nH]ccc23)s1 [GSK1581428],37,0,0,7,5,0,40,27,4,0,0,0,4,11,0,0,23,25,0,94.6
O=C(Nc1cccc(C(F)(F)F)c1)c1cccc(Oc2ccc3nccn3n2)c1,1,0,0,0,0,0,8,0,17,1,3,0,0,11,22,18,19,0,0,0
O=C(NCC1CC1)c1ccc(-c2cc(C(=O)NC3CC3)ccc2F)cc1 [GW810445],0,0,0,0,0,0,0,0,41,0,0,7,32,0,7,0,0,1,0,0

# Reference: paper PMC5540273 (PLoS ONE, 2017)
